From PubChem BioAssay
An excerpt weighted towards active compounds, which were near 19% of everything screened.
TDP1 cell CPT – DT40-hTDP1 cell growth loss with CPT; Potency, µM (doses to about 46.2 µM), inactives show top-dose activity change, negative = growth inhibition, most hits filed as inhibitors; 12% of 420,000 active; chicken DT40 Tdp1-/-;hTDP1 cells + 20 nM CPT, ATP luminescence, 48 h; note: potency is the fitted concentration of half-maximal effect; nearly all actives have a fitted effect of over 55% in size
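Cell growth measured by CellTiter-Glo luminescence after a minimum 48 h, 37 C compound exposure with 20 nM CPT in Tdp1-knockout DT40 cells stably expressing hTDP1, seeded 400/well; qHTS titration format.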
uPA surface inh – blocks generation of uPA at the cell surface; cell surface uPA generation assay, qHTS; Potency, µM (doses to about 38.3 µM), for inactives: top-dose activity change, negative = inhibition, hits mostly inhibitors; 0.31% of 330,000 active; active = well fitted inhibition curve with a large enough effect; inconclusive = small, poorly fitted or top-dose-only effect; inactive = no such curve, though single readings can be large or run the other way; tested in mouse RAW 264.7 cells; note: potency is the fitted concentration of half-maximal effect; nearly all actives have a fitted effect of over 55% in size
HT1080-NT tox – kills 2HG-producing HT-1080-NT fibrosarcoma cells; HT-1080-NT fibrosarcoma viability, CellTiter-Glo ATP luminescence, 48 h; Potency, µM (doses to about 46.1 µM), for inactives: at the top dose activity, negative = less viability, usual class: cytotoxic; 1.6% of 360,000 active; AID 686970;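 note: NT is the 2HG producing partner of a matched IDH1 knockdown line; potency is the fitted concentration of half-maximal effect; 0% = DMSO-treated cells and -100% = media-only wells without cells; nearly all actives have a fitted effect of over 55% in size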
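Fibrosarcoma NT cells, 750 per well in 5% FBS RPMI, were exposed to compound for 48 hours. Viability: CellTiter-Glo luminescence.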
HT1080 IDH1KD tx – toxicity to HT-1080 IDH1 knockdown cells (counter line); 2% of 360,000 active; HT-1080 IDH1 knockdown viability, ATP luminescence, 48 h; AID 686971; Potency, µM (highest dose often 46.1 µM), for the others: at the highest dose activity, negative = toxicity, hits mostly cytotoxic;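 note: potency is the fitted concentration of half-maximal effect; 0% = DMSO wells and -100% = cell-free medium wells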
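HT-1080-IDH1KD cells (IDH1 knocked down), 750/well in RPMI with 5% FBS, treated with compound 48 h at 37 degrees C. Viability by CellTiter-Glo luminescence, normalised to DMSO and no-cell wells; concentration-response curves classed.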
TDP1 cell noCPT – qHTS for Inhibitors of human tyrosyl-DNA phosphodiesterase 1 (TDP1): qHTS in cells in absence of CPT | DT40 Tdp1-/- hTDP1 cells, no CPT, ATP luminescence, 48 h | Potency, µM (series often up to 46.2 µM), for inactives: at the highest dose activity change, negative = growth inhibition, hits mostly inhibitors | 15% of 420,000 active | AID 686978, 2013; note: potency is the fitted concentration of half-maximal effect; nearly all actives have a fitted effect of over 55% in size
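No-CPT arm: Tdp1-/-;hTDP1 DT40 cells (400/well) plus compounds, incubated ≥48 hr at 37 °C. Readout CellTiter-Glo luminescence.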
IL1B secr inh – inflammasome signaling inhibition, IL-1 beta readout; THP-1 LPS/ATP IL-1B secretion, AlphaLISA, 16 h; active compounds read low; activity change, % at 57.5 µM; 4.7% of 360,000 active; AID 743279; in the data active = activity change below about -50%; inconclusive = mostly about -30% to -49%
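Secreted IL-1B measured by AlphaLISA bead assay after 16 h compound exposure of THP-1 cells; compounds (final up to 57.5 uM) added 1 h before LPS (250 ng/mL) and ATP (1.25 mM) stimulation; lower signal means less secretion.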
An asterisk follows results filed as active; ? = inconclusive; . = not tested or not shown. Unless noted, calls come from the whole dose curve; as a rule, active = well fitted curve in the direction sought with a large enough effect; inconclusive = small, poorly fitted or top-dose-only effect, or another doubt; inactive = no such curve, though single readings can be large; an effect the other way counts as inactive or inconclusive. Unless noted, % is set by controls: 0 for no effect and ±100 for the full control effect.

SMILES	TDP1 cell CPT	uPA surface inh	HT1080-NT tox	HT1080 IDH1KD tx	TDP1 cell noCPT	IL1B secr inh
CN(CC(=O)Nc1ccc(Cl)c(C(F)(F)F)c1)C(=O)c1ccc(N2CCOCC2)c([N+](=O)[O-])c1	23µM*	-4%	23µM*	?	26µM*	?
O=C(CNC(=O)C1CCCCC1)OCc1ccccc1	19%	.	.	.	1%	.
Cc1cnc(C)c(Nc2nc(C(N)CCc3ccccc3)cs2)n1 (stereo not drawn)	16µM*	.	?	?	18µM*	-25
CN(C)S(=O)(=O)c1cccc(COc2ncnc3c(Cl)cc(Cl)cc23)c1	?	-2%	0%	5%	?	32
Cc1ccc2oc3c(c(=O)c2c1)C(c1ccc(O)cc1)N(c1nc(C)c(C)s1)C3=O (stereo not drawn)	-5%	.	.	.	-8%	.
CC(=O)c1ccc(Nc2nc(C(N)C3CCCCC3)cs2)cc1 (stereo not drawn)	13µM*	.	?	-13%	12µM*	.
N#CC1=C(N)NC(SCc2ccccc2)=C(C#N)C12CCCC2	?	-1%	0%	1%	18µM*	2
COc1ccc(OC)c(-n2c(-c3ccc(S(C)(=O)=O)cc3)cc(C=O)c2C)c1	-27%	-3%	-18%	-27%	-6%	-12
COc1cccc(CNC(=O)c2cc3ccc4cccnc4c3[nH]2)c1	-21%	.	.	.	-24%	.
O=C(Nc1cccc(F)c1)Nc1cccc(Cl)c1	?	1%	?	?	?	-88*
COc1ccc(S(=O)(=O)N2CCCCCC2)cc1C(=O)N(C)CCOc1ccc(Cl)cc1	21µM*	-12%	?	-30%	21µM*	?
CCc1ccc(Nc2ncccc2C#N)cc1	-10%	0%	-8%	-3%	-7%	-59*
COc1ccc(S(=O)(=O)N(C)C[C@@H]2OCCCC[C@@H](C)Oc3ccc(NS(=O)(=O)c4cccs4)cc3C(=O)N([C@H](C)CO)C[C@@H]2C)cc1	?	.	-6%	7%	?	-13
O=c1n(Cc2ccc(Cl)cc2)c2sc3c(c2c2ncnn12)CCCC3	?	-5%	0%	3%	15µM*	-20
Cn1c(=O)c2[nH]c(CSCc3ccccc3)nc2n(C)c1=O	?	2%	11%	15%	?	0
O=C(CN1CCOCC1)Nc1ccc(Cl)c(Cl)c1	-5%	-4%	1%	0%	-6%	28
CCC(C)n1c(NC(=O)c2ccccc2)c(C#N)c2nc3ccccc3nc21 (stereo not drawn)	18µM*	-17%	18µM*	16µM*	13µM*	-17
O=C(c1cccc(F)c1)N1CCN(C(=O)c2cc3nc(-c4ccco4)cc(C(F)(F)F)n3n2)CC1	-24%	1%	28%	15%	15µM*	-2
COCCNC(=O)c1ccc(-c2nc(CS(=O)(=O)c3ccccc3)c(C)o2)cc1	-13%	.	.	.	-24%	.
N[C@H](CCC(=O)N[C@H](CSN=O)C(=O)NCC(=O)O)C(=O)O	0%	.	.	.	-14%	.
COc1ccccc1C1CC(c2ccc(NS(C)(=O)=O)cc2)=NN1C(=O)c1ccccc1 (stereo not drawn)	-24%	1%	-1%	1%	?	-15
C[n+]1ccccc1/C=C/c1ccc(F)c(F)c1	-7%	0%	-4%	-5%	-18%	0
CCn1c2ccccc2c2cc(NC(=O)C(C)Oc3ccccc3)ccc21 (stereo not drawn)	-26%	3%	-11%	-8%	?	0
COc1ccc(-c2nc(NC(=O)C3CC(=O)N(Cc4ccco4)C3)sc2C)cc1 (stereo not drawn)	16µM*	?	-5%	-9%	12µM*	-28
Cc1cccc(NS(=O)(=O)c2cc3c(cc2C)NC(=O)CO3)c1	?	-8%	-1%	-13%	?	-12
SMILES	TDP1 cell CPT	uPA surface inh	HT1080-NT tox	HT1080 IDH1KD tx	TDP1 cell noCPT	IL1B secr inh
COc1cccc2sc3ccc(NCCC4CCCN4C)cc3c(=O)c12 (stereo not drawn)	?	-22%	-17%	-10%	?	-70*
CC(O)CNc1nc2c(c(=O)n(C)c(=O)n2C)n1CCc1ccccc1 (stereo not drawn)	?	-2%	1%	-18%	16µM*	27
COC(=O)CSC1=C(C#N)C(c2ccc(F)cc2)CC(=O)N1 (stereo not drawn)	-9%	-15%	-4%	-5%	?	19
Cc1ccccc1OCCC(=O)OCC(=O)c1c(N)n(CC(C)C)c(=O)n(C)c1=O	?	-2%	-7%	-7%	?	25
Cc1ccccc1S(=O)(=O)NNC(=O)C(=O)NNc1ccccn1	?	-3%	-22%	?	23µM*	27
Cc1cc(C)c2[nH]c(=O)c(C(c3nnnn3CC3CCCO3)N3CCCC(C)C3)cc2c1 (stereo not drawn)	18µM*	3%	1%	1%	?	?
CC[C@]12c3[nH]c4cc(-c5ccco5)ccc4c3CCN1C(=O)[C@@H](CC(=O)NC(C)(C)C)C[C@@H]2C(=O)N1CCN(C(=O)C2CC2)CC1	15µM*	6%	0%	-2%	21µM*	-11
Cc1cccc(N2CCN(S(=O)(=O)c3cc(C(=O)Nc4ccc(Oc5ccccc5)cc4)ccc3F)CC2)c1C	5.2µM*	.	.	.	?	.
COc1cccc(NC(=O)Nc2nc(SC)ns2)c1	9.2µM*	7%	?	?	?	-98*
Nc1nc2ccc(Cl)cc2cc1C(=O)NCCc1c[nH]c2ccccc12	8.2µM*	.	?	?	?	-14
CCCCC(=O)N1CCN(c2nc3ccc(Cl)cc3s2)CC1	16µM*	-4%	?	?	?	-19
COc1ccc(CCN(Cc2cccs2)S(=O)(=O)c2ccc(C(=O)O)cc2)cc1OC	-3%	1%	-7%	-8%	15%	64
Cc1cc(-c2ccc(C)c(S(=O)(=O)NCC3CCN(Cc4cccc(F)c4)CC3)c2)on1	?	?	-28%	?	?	-13
CC(C)C(=O)Nc1nnc2n1CCS2	1%	.	.	.	10%	.
